RN4220 kill – kills Staphylococcus aureus RN4220 | inhibition, % (concentration not given with the values) | S. aureus RN4220 growth, OD600, 16 h | 0.33% of 330,000 active; in the data active means inhibition above about 85%;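 further: plate controls were untreated cells for no effect and reference antibiotic for full effect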
Sa ugtP lethal – growth inhibition of S. aureus ugtP deletion strain; S. aureus RN4220 ugtP deletion, OD600 growth, 16 h; growth inhibition, % (test concentration not listed); 0.54% of 330,000 active; in the data active means growth inhibition above about 68%;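 further: plate controls were untreated wells for no effect and antibiotic for full effect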
PriA SSB inh – K. pneumoniae PriA-SSBct interaction inhibition. 0.6% of 430,000 active. AlphaScreen SSBct-PriA binding, biotinylated peptide. inhibition, % at 33 µM; in the data active means inhibition mostly above about 37%, no sharp cut-off; inactive means mostly below about 20%;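 further: plate controls were negative control peptide for no effect and reference peptide for full effect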
MazEF act – MazEF (E. coli) toxin RNase activation | activation, % at 20 µM | 0.32% of 350,000 active | FAM/BHQ RNA-DNA oligo cleavage fluorescence, 5 h | AID 504720 | P0AE70; in the data active means activation above about 50%
Target sequence (P0AE70 whole entry, looked up): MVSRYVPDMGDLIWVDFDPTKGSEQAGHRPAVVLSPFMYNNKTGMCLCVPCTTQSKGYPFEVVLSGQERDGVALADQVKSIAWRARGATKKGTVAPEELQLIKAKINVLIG
BJeLR lethal – kills HRASV12-expressing BJeLR cells. BJeLR (HRASV12) viability, CellTiter-Glo ATP luminescence, 48 h. inhibition, % (no concentration beside the values). 0.17% of 300,000 active. AID 1554; in the data active means inhibition above about 50%
An asterisk follows results filed as active; i = inactive; . = no result shown; + = active, no number; ! = not confirmed by another sample. Hits are enriched below; roughly 1.2% of the tested compounds scored in any of these assays.

SMILES	RN4220 kill	Sa ugtP lethal	PriA SSB inh	MazEF act	BJeLR lethal
CCCN(CCC)CCNS(=O)(=O)c1ccc2c(c1)CCN2C(=O)C1CCC1	2	11	-8	13	3
O=S1(=O)c2c(F)cccc2OC(COCc2ccccc2)CN1C1CCCC1 (stereo unspecified)	.	.	-2	5	.
O=C(NCCCn1ccnc1)C(=O)NCC1OCCN1S(=O)(=O)c1ccc2c(c1)OCCO2 (stereo unspecified)	0	-1	23*!	6	-1
O=C(Nc1nc(-c2ccccc2)c(-c2ccccc2)o1)c1ccc(F)cc1	99*	96*	-12	16	-7
COc1cc(/C=C2/C(=N)N3OC(C)=CC3=NC2=O)ccc1OCCOc1ccc(C)cc1	1	4	-15	91*	10
O=C(Nc1ccc(Cl)cc1)c1cc(Br)ccc1OCC(=O)N1CCOCC1	-10	2	44*	4	5
CC(Nc1ccc(S(=O)(=O)N2CCN(C)CC2)cc1[N+](=O)[O-])c1ccccc1 (stereo unspecified)	0	-2	17	3	.
Cc1ccc(-n2ccc(-c3nn(-c4ccccc4)ccc3=O)n2)cc1	1	-1	5	9	0
Cc1c(C(=O)OCC(=O)NCC2CCCO2)oc2ccccc12 (stereo unspecified)	4	1	-22	-4	.
Cc1cc(/C=C2/C(=O)NC(=O)N(c3ccc(Br)cc3)C2=O)c(C)n1C	3	5	-5	20	-7
CC(C)c1ccc2c(c1)CCC1C(C)(CN)CCCC21C (stereo unspecified)	-10	7	11	36	107*
Cc1ccc(C(CNC(=O)Cc2cccc3ccccc23)N2CCOCC2)cc1 (stereo unspecified)	.	.	-7	.	.
Cc1cc(/C=C2\NC(=S)N(C)C2=O)ccc1N1CCCC1	10	-5	-4	214*	1
O=C(O)c1cc2c(cn1)[nH]c1ccccc12	.	.	80*	0	2
Cc1ccc(C(=O)Nc2cccc(C(=O)N/N=C/c3ccc(F)cc3)c2)cc1	.	.	.	63*	-3
CCN1/C(=C/c2ccc3cc(C)ccc3[n+]2C)Sc2ccc3sccc3c21	99*	100*	13	2	.
COc1ccc(-c2cc(N)n(S(=O)(=O)c3c(F)c(F)c(F)c(F)c3F)n2)cc1OC	98*	95*	2	-4	-15
Cc1cccc(-n2cnc3c(sc4nc(N5CCOCC5)c5c(c43)CCCC5)c2=O)c1	-2	20	0	-22	4
O=C(Nc1nnc(-c2cccs2)o1)c1cccc([N+](=O)[O-])c1	.	.	11	.	.
CCCN1CCCc2cc(CCNC(=O)C(=O)NC3CC3)ccc21	.	.	37	.	.
CN1/C(=C/C(=O)c2ccc(Cl)cc2)Sc2cc3c(cc21)OCO3	0	-4	-7	431*	-7
OC(Cn1c2ccccc2c2ccccc21)C[n+]1cccc2ccccc21 (stereo unspecified)	-6	-19	-7	51*	1
Cc1cc(=O)[nH]c(N/N=C/c2ccccn2)n1	.	.	.	7	24
CC(C)COC(=O)Nc1ccc(C(=O)O)cc1	4	2	-17	7	-2
O=C(c1ccccc1)c1ccccc1NC(=O)C1CCCN1Cc1ccccc1 (stereo unspecified)	7	12	-8	6	7
SMILES	RN4220 kill	Sa ugtP lethal	PriA SSB inh	MazEF act	BJeLR lethal
CC(=NNC(=O)c1cc(C)nc2ccccc12)c1ccccn1	2	-8	94*	.	.
CC(=O)c1ccc2nc(N)sc2c1	.	.	35	.	.
CC(Nc1cccc2ccccc12)C(=O)NN=Cc1ccccn1 (stereo unspecified)	7	-1	85*	.	.
Cc1ccc2c(c1)N(CC(=O)NCc1ccco1)C(=O)C(C(C)C)O2 (stereo unspecified)	3	-3	0	5	7
O=[N+]([O-])c1c(Nc2ccccc2O)ccc2nonc12	8	-1	-3	0	-12
O=C(CC(=O)c1ccccc1O)c1ccc(F)cc1	84	90*	-3	-1	-3
Cc1cccnc1Sc1c([N+](=O)[O-])ncn1C	1	-2	-8	8	0
CCCCCCCCCCCCCCCCn1cc[n+](CC(C)=O)c1	100*	101*	-19	-12	.
COCCCNC(=O)Cc1c(C)c2c(cc(C)c3c(C(C)(C)C)coc32)oc1=O	-1	5	-2	10	66*
Cn1ccnc1SCC1CCN(S(=O)(=O)c2ccc3c(c2)CCCC3)CC1	.	.	63*	.	.
CSc1ccccc1C(=O)Nc1nc(-c2ccc(F)cc2)cs1	.	.	11	.	.
COC(=O)C1=C(c2cccc3c2S(=O)(=O)c2ccccc2-3)C[C@@H]2CC[C@H]1N2C(=O)N1CCOCC1	.	.	-13	2	.
COc1cccc(C2=NN(C(=O)c3cccs3)C(O)(C(F)(F)F)C2)c1 (stereo unspecified)	91*	74	0	-5	-10
CCCCCCSCc1ccc(O)c2ncccc12	.	.	83*	.	.
Cn1c(=O)c(N)c2c3c(c(Br)ccc31)C(=O)c1ccccc1-2	11	11	42*	i	-1
CC1CC[C@]2(C(=O)O)CC[C@]3(C)C(=CCC4[C@@]5(C)CCC(O)C(C)(C)C5CC[C@]43C)C2C1C (stereo partly specified)	100*	100*	.	.	.
CC(C)C(=O)NC(=S)Nc1ccc(S(=O)(=O)N2CCCC2)cc1	-3	5	3	3	-15
Cc1ccc(CNc2ccc3c(c2)OCO3)cc1	13	-12	33	59*	15
CN(C)CCCNC(=O)c1ccccn1	1	1	1	8	-1
CC(C)(C)c1csc(NC(=O)Nc2ccccc2)n1	3	-28	-1	7	-2
CCC(=Cc1ccccc1)c1cccc2[nH]c3c(OC)cccc3c12	39	97*	.	.	.
O=C(N/N=C/c1cccc2cccnc12)c1ccccc1	.	.	+	.	.
C/C=C/C(=O)Nc1cc(C)nn1-c1nc2c(c(=O)[nH]1)CCC2	.	.	23	.	.
CCOC(=O)c1cnc(-c2ccccc2)nc1Oc1ccccc1	-6	86*	-22	-2	4
CCCN1CCCc2cc(CCNS(C)(=O)=O)ccc21	.	.	70*	.	.
O=C(Nc1nnc(-c2ccno2)o1)C1COc2ccccc2O1 (stereo unspecified)	.	.	21	.	.
CNC(=S)NNC(=O)c1ccccn1	.	.	152*	.	.
CCOC(=O)c1ccc(-c2c(-c3ccc4c(c3)OCO4)noc2-c2ccsc2)cc1F	-10	96*	-1	-9	2
COc1ccc2c(c1)C(c1cccs1)=NNC(c1ccncc1)=N2	4	12	28	242*	2
Cc1csc(Sc2ccc(C(=O)OCC(=O)Nc3ccc(F)cc3[N+](=O)[O-])cc2[N+](=O)[O-])n1	9	-2	10	11	12

Assay outcomes as filed in PubChem BioAssay.
